Measured values published in PubChem BioAssay (NCI).
Compounds without any hit were thinned out: in the full panel of roughly 79,000, 15% have a hit. The source made the active and inactive calls. Rule as the data show it: active = growth inhibition above about 70%; inactive = the rest.

Legend:
[1] = NCI Yeast Anticancer Drug Screen. Data for the rad50 strain (AID 155);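 also: 0% = growth of vehicle-only cultures of the same strain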; conditions: S. cerevisiae rad50 strain growth inhibition; at 50.0 µM; active compounds read high
Procedure, shortened: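 Relative growth inhibition (compound vs vehicle) was measured in yeast with a defined repair-gene alteration.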

[2] = NCI Yeast Anticancer Drug Screen. Data for the mec2-1 strain (AID 157); conditions: S. cerevisiae mec2-1 strain, at 50.0 µM, active compounds read high
Procedure, shortened: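 Vehicle-treated cultures served as reference for growth inhibition of compound-exposed mec2-1 yeast.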

[3] = NCI Yeast Anticancer Drug Screen. Data for the sgs1 mgt1 strain (AID 161);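 also: 0% = growth of cultures given vehicle only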; conditions: S. cerevisiae sgs1 mgt1 strain, at 50.0 µM, active compounds read high
Procedure, shortened: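 Genetically altered yeast, compound exposure, growth inhibition relative to vehicle.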

[4] = NCI Yeast Anticancer Drug Screen. Data for the cln2 rad14 strain (AID 165);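 also: 0% = growth equal to vehicle treated cultures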; conditions: S. cerevisiae cln2 rad14 strain, at 50.0 µM, active compounds read high
Procedure, shortened: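 Each compound was tested on cln2 rad14 yeast. Inhibition of growth was calculated against vehicle-exposed controls.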

[5] = NCI Yeast Anticancer Drug Screen. Data for the bub3 strain (AID 167); conditions: S. cerevisiae bub3 mutant strain, at 50.0 µM, active compounds read high
Procedure, shortened: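 Screening used yeast with an engineered genetic alteration affecting cell cycle control. Compound-exposed cultures were compared with vehicle cultures, and reduced growth was taken as inhibition.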

[6] = NCI Yeast Anticancer Drug Screen. Data for the mlh1 rad18 strain (AID 175); conditions: S. cerevisiae mlh1 rad18 strain growth inhibition; at 50.0 µM; active compounds read high
Procedure, shortened: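 Vehicle-treated cultures served as the reference for growth inhibition in a yeast strain carrying DNA damage repair alterations exposed to each compound.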

Measured: growth inhibition

CNC(=O)c1ccccc1Sc1ccccc1
inactive: [1] -4.25% | [2] -15.8% | [3] -16.3% | [4] -34.8% | [5] 0.2% | [6] 3.15%

CC(C)(O)CC(C)(c1ccccc1)c1ccccc1
inactive: [1] -9.95% | [2] 0.75% | [3] -1.25% | [4] -39% | [5] -13.1% | [6] -15.2%

CC1C2CC(C/C2=N/O)C1(C)C (stereo not drawn)
inactive: [1] 19.7% | [2] 19.1% | [3] 36.5% | [4] 29.1% | [5] 11.3% | [6] 21.6%

CCOC(=O)c1cc(CC)sc1N
inactive: [1] -1.55% | [2] -9.75% | [3] 10.7% | [4] -10.2% | [5] 12.2% | [6] -12.5%

O=C1OC(Cl)C=C1c1ccccc1 (stereo not drawn)
inactive: [1] 5.2% | [2] -7.35% | [3] -4.35% | [4] -36.5% | [5] -23.5% | [6] 0.65%

O=S1c2ccccc2N=C(c2cccc3ccccc23)CC1c1cccc2ccccc12 (stereo not drawn)
inactive: [1] 56.4% | [2] 38.8% | [3] 52.5% | [4] 23.8% | [5] 58.1% | [6] 41%

CN1[C@@H]2C[C@@H](OC(=O)[C@H](CO)c3ccccc3)C[C@H]1[C@@H]1O[C@@H]12
inactive: [1] -1.3% | [2] 2.4% | [3] -33.7% | [4] -20.4% | [5] -10.3% | [6] 5.6%

Cc1c(C#N)c2n(c1C)CC(=O)N2
inactive: [1] 7.85% | [2] 0.45% | [3] 2.8% | [4] -0.85% | [5] -20.4% | [6] -33.9%

CC(C)(C)CC(C)(C)c1ccc(OCCOc2ccc(C(=O)Nc3ccc([N+](=O)[O-])cc3)cc2)cc1
inactive: [1] 49.9% | [2] -0.3% | [3] 42.5% | [4] 6% | [5] -5.65% | [6] 22.9%

CCC(=O)NCCCCC1CCCC[N+]1(C)C (stereo not drawn)
inactive: [1] -0.65% | [2] -11.9% | [3] 7.45% | [4] -14.4% | [5] -2% | [6] -15.8%

Cn1cnc([N+](=O)[O-])c1Sc1nc(N)nc2c1ncn2C1OC(CO)C(O)C1O (stereo not drawn)
inactive: [1] -9.3% | [2] 20.3% | [3] 15.6% | [4] 25.1% | [5] 14.2% | [6] -8.5%

Cc1cccc(C(=O)O)c1N
inactive: [1] 9.7% | [2] -5.25% | [3] -10.6% | [4] 9.95% | [5] -33.6% | [6] 13.4%

CC(=O)OC1C(=O)OC(=O)C1OC(C)=O (stereo not drawn)
inactive: [1] 9.6% | [2] 0.9% | [3] 8.1% | [4] 5.25% | [5] 6.05% | [6] -3.85%

Nc1nc(-c2ccccc2)c(N=Nc2cc(Cl)ccc2Cl)s1
inactive: [1] 4.5% | [2] 1% | [3] -2.3% | [4] -5.05% | [5] 8.2% | [6] -2.1%

O=[N+]([O-])c1ccc(C=NCCO)cc1
inactive: [1] 8.75% | [2] 8.55% | [3] 3.7% | [4] -1% | [5] 9.2% | [6] -5.4%

CCSC(C#N)C(C)=O (stereo not drawn)
inactive: [1] 34.9% | [2] 22.1% | [3] 56.4% | [4] 38.5% | [5] 39% | [6] 42.6%

C(=C\c1cccs1)/c1csnn1
inactive: [1] 0.7% | [2] 15.7% | [3] 3.45% | [4] 12.8% | [5] -1.75% | [6] -7.55%

CCN(CC)CCC(=O)O
inactive: [1] -13.4% | [2] -19.4% | [3] -7% | [4] 5.95% | [5] -10.7% | [6] -5.2%

CCc1ccc2c(OC(C)=O)c3ccccc3c(OC(C)=O)c2c1
inactive: [1] 36.4% | [2] 41.3% | [3] 33.4% | [4] 18.2% | [5] 46%
active: [6] 74.6%

O=C1CN(c2cccc(Cl)c2)C(=O)CN1NCNN1CC(=O)N(c2cccc(Cl)c2)CC1=O
inactive: [1] -12.8% | [2] -0.1% | [3] 3.9% | [4] 6.65% | [5] -6.8% | [6] 2.75%

Nc1nc2c(ncn2C2OC(CO)C3OP(=O)(O)OC32)c(=O)[nH]1 (stereo not drawn)
inactive: [1] -8.5% | [2] -5.1% | [3] -19.4% | [4] -29.4% | [5] 0.2% | [6] -15.8%

Cn1c(=O)c2c(ncn2CN2CCN(Cn3cnc4c3c(=O)n(C)c(=O)n4C)CC2)n(C)c1=O
inactive: [1] 2.75% | [2] 28.2% | [3] -7.45% | [4] 16.1% | [5] -63.9% | [6] -30%

O=C(CC(=O)C(F)(F)F)Nc1cccc2ccccc12
inactive: [1] 6.65% | [2] -3.1% | [3] 10.6% | [4] -84.5% | [5] 0.1% | [6] 1.05%

CC(CC(=O)O)(CC(=O)O)c1ccccc1
inactive: [1] 19.6% | [2] -35.5% | [3] -11.2% | [4] -7.3% | [5] -7.05% | [6] -35.1%

Cc1cccc(Cl)c1NC(=O)CN(C)C
inactive: [1] 21.4% | [2] -0.55% | [3] 17.7% | [4] 10.4% | [5] 19.6% | [6] 24.7%

Cc1cc(C)c(NC(=O)C(Br)C(Br)c2ccccc2)c(C)c1 (stereo not drawn)
inactive: [1] 11.6% | [2] -5.6% | [3] 5.1% | [4] 23.8% | [5] 2.15% | [6] 21.4%

CC(C)COC(=O)N1N=NC2C3OC(CC3=O)C21 (stereo not drawn)
inactive: [1] -4.7% | [2] -17.1% | [3] -8.1% | [4] 8.8% | [5] -13.2% | [6] -15.7%

Nc1ccc(Cl)cc1Br
inactive: [1] 6.35% | [2] 22.4% | [3] -6.5% | [4] 5.5% | [5] -7.05% | [6] 8.6%

CNn1c(-c2ccccc2)n[nH]c1=O
inactive: [1] 6.65% | [2] 2.85% | [3] 11.4% | [4] 26.2% | [5] 6.45% | [6] 19.4%

CN(C)c1ccc(/C=C/C=C(/C#N)c2ccccc2)cc1
inactive: [1] 14.8% | [2] 8.5% | [3] 2.9% | [4] 32.2% | [5] 24.3% | [6] 2.65%

CCCCOB(OCCCC)Oc1c(C(C)(C)C)cccc1C(C)(C)C
inactive: [1] 2.7% | [2] -4.6% | [3] -4.7% | [4] 9.8% | [5] -5.65% | [6] 3.75%

CCSc1nc(N)c2c(-c3ccc(OC)c(OC)c3)c3c(nc2n1)CCCC3
inactive: [1] -32.6% | [2] -17.2% | [3] -39.5% | [4] -3.35% | [5] -15.8% | [6] -25.4%

O=C1CC(c2ccc(Cl)cc2)C(=O)O1 (stereo not drawn)
inactive: [1] -10.5% | [2] 12% | [3] 1.6% | [4] 3.2% | [5] -23.4% | [6] -15.1%

COc1nc(N)c(NC(C)=O)c(=O)n1C
inactive: [1] 3.9% | [2] -19.2% | [3] -21.4% | [4] -4.3% | [5] -22.6% | [6] 9%

C/C(=N\NC(=O)c1ccccc1O)c1cccc(/C(C)=N/NC(=O)c2ccccc2O)n1.O=S(=O)([O-])[O-].[Fe+2]
inactive: [1] 11.4% | [2] 38.8% | [3] 39.5% | [4] -0.9% | [5] 0.65% | [6] 40.7%

CN(C)CCN(CCN(C)C)CCN(C)C
inactive: [1] 6.85% | [2] -21.5% | [3] 12.3% | [4] 9.45% | [5] 25.1% | [6] 14.6%

Cc1cc(C)c(-c2no/c(=N\S(=O)(=O)c3ccc(Cl)cc3)o2)c(C)c1
inactive: [1] -10% | [2] -4.1% | [3] 0.75% | [4] 26% | [5] -13.1% | [6] 3.85%

O=C1OC(c2cccc(Cl)c2)=N/C1=C\c1ccc(O)cc1
inactive: [1] 15.8% | [2] 9.85% | [3] 15.6% | [4] 8.35% | [5] 1.45% | [6] -3.2%
